For 23 compounds, reporter increase results are on record in PubChem BioAssay AID602393 (Broad Institute, 2012).

Out of some 350,000 compounds screened, about 7,000 (2%) were called active. No stated cut-off is given here; in the data, active means activation above about 40%; inconclusive means no clear call, values can overlap the other calls; inactive means below that. Only a selection was taken, and actives are over-represented in it overall.

The nature of the assay: Bmi1 luciferase reporter increase in mESCs, primary screen, esBAF inhibitor project, mouse ES cells, Bmi1 luciferase knock-in, single point (AID 602393).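 Further: 0% = median of the plate's neutral control wells and 100% = double that signal; a rise in the Bmi1 reporter signal indicates esBAF inhibition.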 Particulars: 24 h, at 12.5 µM, stronger effect = higher value, 100% = twice the neutral-well signal. A general note: In a reporter assay the amount or activity of a reporter protein is the signal.
For the compound `O=C(NCCC1=CCCCC1)c1ccc(-n2cncn2)cc1`, the reporter increase is 42.2% (active).
As for `CC(=O)NC(c1ccccc1)c1nc(-c2cccc(C(C)C)c2)cs1` (stereo not drawn), the reporter increase is -2.45% (inactive).
With `O=C(c1cccc([N+](=O)[O-])c1)N1CCN(C(=O)c2ccco2)CC1`, the reporter increase was -1.81% (inactive).
For the compound `COc1ccccc1CSc1nc2ccccc2[nH]1`, the reporter increase was 69.6% (active).
`COCC(=O)Nc1ccc2c(c1)C(=O)N(C)C[C@@H](OC)[C@H](C)CN(C(=O)c1ccccn1)[C@@H](C)CO2`: the reporter increase is 4.23% (inactive).
With `CCC(=O)Nc1ccc(C(=O)NNC(=O)c2ccc(Cl)cc2)cc1`, the reporter increase is -4.4% (inactive).
Take `COCC(=O)Nc1ccc2c(c1)OC[C@H](C)N(C(=O)c1ccccn1)C[C@@H](C)[C@H](OC)CN(C)C2=O`: the reporter increase is -4.41% (inactive).
With `O=C(Nc1ccccc1)N1CCC(C(=O)N2CCN(Cc3ccccc3)CC2)CC1` the figure was 12% (inactive); with `CN1CCN(C(=O)C[C@@H]2CC[C@@H]3[C@H](COC[C@@H](O)CN3Cc3cccc(F)c3)O2)CC1`, 0.727% (inactive); with `COc1ccc(-c2cc(C(=O)N3CCN(c4ccc(F)cc4)CC3)no2)cc1`, 5.86% (inactive).
With `O=c1oc2cc(O)ccc2cc1-c1ccc(F)cc1` the figure was 47.3% (active); with `CCCNC(=O)NC[C@H]1[C@H](c2ccc(C3=CCCCC3)cc2)[C@H](CO)N1C(C)=O`, -2.67% (inactive).
With `Cc1ccc(CC2CC(=O)N(c3ccc4c(c3)OCCO4)C2=O)cc1` (stereo not drawn) the figure was 11.3% (inactive).
For `COc1ccc2nc(NC(=O)c3ccc(Br)s3)sc2c1`, the reporter increase is 71.6% (active).
With `COc1ccc2oc(=O)cc(-c3cc4ccccc4o3)c2c1` the figure was -2.86% (inactive); with `COc1ccc(S(=O)(=O)N(C)C[C@@H]2OCCCC[C@H](C)Oc3ccc(NC(=O)Nc4ccccc4)cc3C(=O)N([C@H](C)CO)C[C@H]2C)cc1`, 6.53% (inactive).
Turning to `COc1ccc(NC(=O)N(C)C[C@@H]2Oc3ncc(-c4ccc(C#N)cc4)cc3C(=O)N([C@@H](C)CO)C[C@H]2C)cc1`, the reporter increase is -0.692% (inactive).
In the case of `Cc1ccc(NC(=O)CCCNC(=O)c2ccc(Cl)cc2)cc1S(=O)(=O)N1CCCCC1`, the reporter increase is -3.1% (inactive).
Regarding `COc1cccc(N(CC(=O)Nc2cccc(F)c2)S(C)(=O)=O)c1`, the reporter increase is -2.9% (inactive).
For the compound `COCCN(C[C@H]1[C@@H](c2ccccc2)[C@H](CO)N1C(=O)C1CCC1)C(C)=O`, the reporter increase is -2.98% (inactive).
The figure for `C[C@@H]1CN([C@H](C)CO)C(=O)c2c(c3ccccc3n2C)-c2ccccc2CO[C@@H]1CN(C)C(=O)Nc1ccccc1` is 2.44% (inactive).
In the case of `CN1C(=O)c2cc(NC(=O)c3ccccc3)ccc2OC[C@@H]2O[C@H](CC(=O)NCC3CC3)CC[C@@H]21`, the reporter increase is 6.3% (inactive).
On to `CCN(CC)S(=O)(=O)c1ccc(-c2cn3ccc(C)cc3n2)cc1`, for which the reporter increase is 42.3% (active).
